For 57 compounds, IC50 results are on record in PubChem BioAssay AID624351 (Southern Research Specialized Biocontainment Screening …, 2012).

In all, about 2,400 compounds went through this assay and about 1,400 (58%) were called active.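 How the source made its calls: active means inhibition of 30% or more at any tested dose; inconclusive means primary hits over the limit that were never retested; inactive means the rest.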 So high a share suggests a set chosen from earlier hits. The list shows a part of the results.

A short description of the assay: ADP Hunter readout inhibition without MgcRacGAP – biochemical, coupled enzyme counter-screen, artefact control for MgcRacGAP inhibitor project, dose response (AID 624351).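 Further: signal is the ADP detection kit reading of free GDP without any GAP enzyme.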 The conditions noted are these: fluorescence, no MgcRacGAP; series mostly up to 80 µM.
For `Cn1cccc1/C=N/N1CCN(c2ccccn2)CC1`, the IC50 was 31.9 µM (active).
Then `COc1ccc(/C=N/Nc2nc(N3CCCC3)nc(N3CCCC3)n2)cc1O`, with 71.1 µM (active).
Then `CCCCn1c(=S)[nH]c2c(=O)n(C)c(=O)n(C)c21`, with 15.6 µM (active).
Then `Oc1ccc(/C=N/Nc2ncnc3c2ncn3Cc2ccccc2)cc1O`, with 40.7 µM (active); and `O=C(C1CCCN(Cc2cccnc2)C1)N1CCCCC1` (configuration not stated), with “inactive”; and `Nc1cc(SCc2ccc([N+](=O)[O-])cc2)ncn1`, with “inactive”.
As to `CCOC(=O)c1sc(/N=C/c2c(O)ccc3ccccc23)cc1C`, the IC50 is 36 µM (active).
Then `CCOc1cccc(CNc2ccc(O)cc2)c1OCc1ccc(Cl)cc1Cl`, with “inactive”; and `CN(C)c1ccc(N/C=C/C(=O)C(C)(C)C)cc1`, with 7.04 µM (active).
Then `CCOC(=O)C1CCN(C2=NC(=O)/C(=C/c3ccc(O)cc3)S2)CC1`, with 22.2 µM (active); and `COc1cc(CN2CCC(C(=O)N3CCCC(C)C3)CC2)cc(Br)c1O` (configuration not stated), with “inactive”; and `COc1ccc(CN2CCN(Cc3ccc(Br)cc3)CC2)c(OC)c1OC`, with “inactive”.
Then `COc1ccc2nc(C)cc(N/N=C/c3cccc(OC)c3O)c2c1`, with “inactive”; and `C=CCc1cccc(Cl)c1OCCCNC1CCCC1`, with “inactive”; and `C=CCn1c(SCC(=O)Nc2ccc(O)cc2)nc2sc(CC)cc2c1=O`, with 37.1 µM (active).
For the compound `COc1cc(/C=N/NC2=NCCCCC2)ccc1O`, the IC50 is 27.6 µM (active).
On to `CCC(=O)NC1=C(Cl)C(=O)C(NC(=O)CC)=C(Cl)C1=O`, for which the IC50 result was “inactive”.
For `CCCCN(C)C(=O)C1CCN(Cc2ccc(OCc3ccccc3)cc2)CC1`, the IC50 result is “inactive”.
Then `COc1ccc(NC2CCCN(C(=O)COc3ccc(C(C)=O)cc3)C2)cc1` (configuration not stated), with 74.9 µM (active); and `O=C(CN1CCOCC1)Nc1ccc2c(c1)OCCO2`, with “inactive”; and `O=C1C=CC2(O[C@H](c3ccccc3)[C@@H](c3ccccc3)O2)[C@H](Sc2ccccc2O)C1`, with “inactive”.
Regarding `COc1cc(/C=N/NC(=O)CC2C(=O)NN=C2C)ccc1O` (configuration not stated), the IC50 was 59.1 µM (active).
Then `COc1ccc(NCc2cc(=O)[nH]c3ccccc23)cc1`, with 51.4 µM (active); and `CSc1nc(/C=C2\C=Nc3ccccc32)c(O)n1C`, with 45.4 µM (active).
On to `O=C1C=C(Nc2ccc(O)cc2)CC(c2ccco2)C1` (configuration not stated), for which the 50% inhibitory concentration (IC50) is 17.8 µM (active).
Next, `COc1ccc2[nH]c3c(=O)n(CCCCC(=O)N4CCC(C(N)=O)CC4)c(=S)[nH]c3c2c1`: 53.3 µM (active); `CN1C(=O)NC(c2ccc(O)cc2)C2=C1CN(c1ccc(O)cc1)C2=O` (configuration not stated): 44.7 µM (active).
Next, `CCOC(=O)C1=C(C)Nc2ccc(C)cc2S1`: 79 µM (active); `Cc1ccc(S(=O)(=O)Nc2nsc(N)n2)cc1`: “inactive”.
Next, `COc1ccccc1N1CCN(/N=C/c2ccc(O)cc2O)CC1`: 70.9 µM (active); `C/C(=N/Nc1ccc(C(=O)O)cc1)c1ccc2c(c1)Nc1ccccc1S2`: 51.3 µM (active); `O=C(N/N=C/c1ccc(O)c(O)c1)c1cccc(S(=O)(=O)N2CCCCC2)c1`: 72.8 µM (active).
On to `CC(C)[C@H](N[C@@H](C)c1ccccc1)c1c(O)ccc2ccccc12`, for which the IC50 was 17.4 µM (active).
Then `Cc1cc(Cl)c(OCCOCCN2CCN(C)CC2)c(Br)c1`, with “inactive”.
Then `Nc1ccc(Nc2nc(-c3cc4ccccc4oc3=O)cs2)cc1`, with “inactive”; and `COc1cc(/C=C2\SC(=S)N(NC(=O)c3cccc(O)c3)C2=O)ccc1O`, with 67.5 µM (active); and `CC(=O)N1CCN(c2ccc(NCc3ccccc3)cc2)CC1`, with 8.44 µM (active).
Next, `Cc1nonc1C(=O)N/N=C/c1ccc(O)cc1O`: 72 µM (active); `CN(C)c1nc(Oc2ccc(/C=N/O)cc2)nc(N(C)C)n1`: “inactive”; `COc1ccc2c(c1)-c1nc(/N=C/c3cccc(OC)c3O)sc1CC2`: 29.2 µM (active).
Consider `CC1(C)CNc2cc(N)ccc2S1`, for which the half-inhibitory concentration (IC50) is 26.6 µM (active).
With `COc1cc(/C(C)=N/NC(=O)Cc2c(C)[nH][nH]c2=O)ccc1O`, the half-inhibitory concentration (IC50) was 70.3 µM (active).
Next, `O=C1SC(c2ccccc2)=C/C1=C\N1CCCCC1`: 51 µM (active).
Then `CC1(C)CC(=O)C2=C(C1)OC1=C(C(=O)CC(C)(C)C1)C2c1ccc(O)cc1O`, with “inactive”; and `COc1cc(C2NC(=O)C(C#N)=C(S)N2c2ccc(C)cc2)ccc1OC(C)C` (configuration not stated), with “inactive”.
Then `COc1ccc(C(=O)N2CCN(CCCc3ccccc3)CC2)cc1OC`, with “inactive”.
Take `Cc1ccc(COC(=O)Cc2coc3cc(O)ccc23)cc1`: the 50% inhibitory concentration (IC50) was 28.9 µM (active).
Next, `Cc1cc(C)c(C#N)c(SCS(=O)Cc2ccc(Cl)cc2)n1` (configuration not stated): “inactive”; `N#CCCN1CCN(CCC#N)c2ccccc21`: 20 µM (active); `O=C(Nc1ccc(O)cc1)c1ccc2c(c1)C(=O)N(Cc1ccccc1)C2=O`: “inactive”.
Next, `CCN1CCN(Cc2ccc(NC(=O)c3ccc(C)c(/C=C/c4cnc(Nc5cc(N6CCNCC6)nc(C)n5)cn4)c3)cc2C(F)(F)F)CC1`: “inactive”; `COc1ccc(Br)cc1CN1CCN(C(=O)c2ccc(F)cc2)CC1`: “inactive”.
Then `CC1=NOC(=O)/C1=C\c1ccc(-c2ccc(Cl)c(C(=O)O)c2)o1`, with “inactive”; and `CC(NCc1cccc(S(=O)(=O)N(C)C)c1)c1ccc(F)cc1` (configuration not stated), with “inactive”.
As for `COc1ccc(N2CCN(C(c3cccs3)C(C)NC(=O)c3ccco3)CC2)cc1` (configuration not stated), the IC50 result was “inactive”.
For the compound `CCc1ccc(CNc2ccc(N3CCN(C(C)=O)CC3)cc2)cc1`, the IC50 is 9.1 µM (active).
Then `O=S(=O)(NC1=NCCCCC1)c1ccc2sc(NS(=O)(=O)c3ccc4ccccc4c3)nc2c1`, with “inactive”.

Broadly, the IC50 is the midpoint of a concentration-inhibition curve.
